Screening results: PubChem BioAssay, several laboratories
SENP6 block – SENP6 protease inhibition; Q9GZR1; Recombinant SENP6 catalytic domain, aminoluciferin luminescence; inhibition, % at 10 µM; hit rate 1.8% among 330,000; AID 2599;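 active = inhibition above about 50% at the single tested dose, limit read from the data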;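 note: plate controls were DMSO wells with enzyme for no effect and DMSO wells lacking enzyme for full effect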
SENP8 block-1 – inhibitors of human SENP8 protease; Q96LD8; recombinant SENP8, Nedd8 substrate fluorescence; inhibition, % at 20 µM; hit rate 0.64% among 360,000; AID 602440; in the data active = inhibition mostly above about 40%, no sharp cut-off; inactive = mostly below about 27%
Target sequence (Q96LD8 whole entry, looked up): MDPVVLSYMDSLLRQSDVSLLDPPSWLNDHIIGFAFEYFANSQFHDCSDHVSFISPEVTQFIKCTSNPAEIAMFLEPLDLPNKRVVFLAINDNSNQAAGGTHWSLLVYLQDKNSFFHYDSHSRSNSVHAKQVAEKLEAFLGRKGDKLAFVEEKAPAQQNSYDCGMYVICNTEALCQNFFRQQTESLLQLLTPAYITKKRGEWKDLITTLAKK
SENP7 inh – SENP7 protease inhibition; Q9BQF6; recombinant SENP7, Z-RLRGG-aminoluciferin luminescence, 40 min; inhibition, % at 5 µM; hit rate 1.5% among 330,000;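 active = inhibition above about 50% at the single test dose, limit read from the data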;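 note: plate controls were DMSO with enzyme for no effect and no enzyme buffer wells for full effect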
Target sequence (Q9BQF6 706-1050 limits assumed): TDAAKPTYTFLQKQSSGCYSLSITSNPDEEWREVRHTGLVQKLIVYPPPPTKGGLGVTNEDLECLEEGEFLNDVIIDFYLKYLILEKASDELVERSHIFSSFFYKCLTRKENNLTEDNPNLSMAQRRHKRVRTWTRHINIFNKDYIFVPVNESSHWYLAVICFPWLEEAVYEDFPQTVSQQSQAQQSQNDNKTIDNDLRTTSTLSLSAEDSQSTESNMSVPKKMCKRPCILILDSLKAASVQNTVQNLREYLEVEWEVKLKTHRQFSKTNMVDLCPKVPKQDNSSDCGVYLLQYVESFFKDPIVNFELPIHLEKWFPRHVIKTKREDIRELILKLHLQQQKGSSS
SENP8 block-2 – blocks the human protease SENP8. Q96LD8. purified SENP8, Z-RLRGG-aminoluciferin cleavage, luminescence. inhibition, % at 10 µM. hit rate 1.2% among 330,000. AID 2540; in the data active = inhibition above about 50%
Platelet DG rel – modulates dense granule release in human platelets | human platelet-rich plasma, SFLLRN dense granule ATP release, luminescence | inhibition, %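 (compounds screened at 7.5 µM in platelet-rich plasma)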 | hit rate 0.22% among 300,000;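 active = mean replicate score, as percent of positive control, at or above 50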
HSP90 inh – inhibitors of HSP90 luciferase refolding in rabbit reticulocyte lysate; hit rate 0.91% among 290,000; inhibition, % at 5.6 µM; luciferase refolding luminescence, 3 h;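 active = inhibition above the screen-wide mean plus 3 SD, computed separately per campaign, cut at about 16% in these data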;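 note: 0% = DMSO wells and 100% = 60 µM geldanamycin wells; inhibitors lower the luminescence because luciferase stays unfolded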
* = called active by the depositor; nt = not tested or not shown. Compounds with a hit are over-represented: about 2.8% of the library has one in this group of screens.

SMILES | SENP6 block | SENP8 block-1 | SENP7 inh | SENP8 block-2 | Platelet DG rel | HSP90 inh
CCCCCCCCCCCC1=C(O)C(=O)C=C(O)C1=O | nt | 46* | nt | nt | -2 | nt
CCN(CC)C(=O)Cn1c(=O)n(CC(=O)N2CCCCC2)c(=O)c2sccc21 | 11 | 10 | 3 | 3 | -8 | 2
CCCc1cc(=O)oc2cc(OCC(=O)N3CCc4ccccc43)ccc12 | 9 | -7 | 7 | -3 | 74* | 0
COc1ccc(-n2c(C)c(C(C)=O)c(C(C)=O)c2C)cc1OC | -27 | 31 | -4 | -8 | 53* | 2
O=C1C(=O)c2ccccc2C([O-])=C1[n+]1ccccc1 | 41 | 59* | 6 | 13 | 10 | 10
Cc1cc(Cl)ccc1OCC(=O)OCC(=O)N(CC(C)C)c1c(N)n(Cc2ccccc2)c(=O)[nH]c1=O | -5 | 0 | -1 | -2 | 10 | nt
CCCCNc1ccc2nsnc2c1[N+](=O)[O-] | 67* | 11 | 20 | -4 | -3 | 0
CCOC(=O)N1CCN(Cc2nc3c(c(=O)n(C)c(=O)n3C)n2Cc2cccc3ccccc23)CC1 | -1 | 5 | 5 | -1 | 73* | nt
CCn1cc(-c2ccnc3cc(C(=O)O)nn23)c(C)n1 | -18 | -451 | -1 | 95* | -4 | 3
COc1cc(OC)c(C(=O)OCC(=O)NCC2CCCCC2)cc1OC | 7 | -5 | -10 | 0 | nt | nt
CC1(C)C(=O)C2(C(=O)NCc3ccccc3)CCC1C2 (stereo unspecified) | -11 | 9 | 1 | -2 | 5 | 17*
O=C(Nc1cccnc1)c1ccc(C(=O)Nc2cccnc2)cc1 | 2 | 12 | 5 | -2 | 2 | 1
CN(C)c1ccc(/C=N/Nc2nncc3ccccc23)cc1 | nt | 18 | nt | nt | 54* | 3
COc1ccc2[nH]c(C(=O)NCc3ccccc3)cc2c1 | 3 | -370 | 2 | -5 | -2 | 3
Cc1cc(=O)oc(C)c1C(=O)NCCNC(=O)c1c(C)cc(=O)oc1C | -5 | -61 | -2 | 4 | 85* | -1
C[C@H](CO)N1C[C@H](C)[C@@H](CN(C)S(=O)(=O)c2cccs2)Oc2c(NC(=O)NC3CCCCC3)cccc2C1=O | -7 | 9 | -4 | -2 | nt | nt
Oc1csc(Cc2nc(-c3ccc4ccccc4c3)cs2)n1 | 8 | -44 | 66* | 37 | 1 | 5
COc1ccc2c(c1)O/C(=C\c1sccc1C)C2=O | 79* | -86 | 71* | 50 | 9 | -2
COc1cccc(/C=C2\SC(=S)N(CCCC(=O)N3CCCC3)C2=O)c1 | 78* | 12 | 65* | 48 | -7 | -1
CN(C)S(=O)(=O)c1ccc(Cl)c(NC(=O)CN2C(=O)NC3(CCc4ccccc43)C2=O)c1 (stereo unspecified) | -4 | 7 | 3 | 8 | nt | nt
CC(C)C[C@@H](CN)NC(=O)c1nc[nH]c1C(=O)N[C@@H](C)C(=O)CNC[C@H](C)NC(=O)c1nc[nH]c1C(=O)N[C@@H](CC(C)C)C(=O)O | nt | 0 | nt | nt | nt | nt
Cc1cc(C)n2nc(SCC(=O)NC(=O)c3ccccc3Cl)nc2n1 | 0 | 10 | 1 | -2 | nt | nt
Cc1nc(S/C(C(=O)O)=C2/C(=O)Nc3ccccc32)n[nH]1 | 1 | 14 | 26 | 35 | 61* | 0
NC[C@H](O)c1ccc(O)c(O)c1 | 0 | 18 | 10 | -1 | nt | nt
Cc1ccc(S(=O)(=O)/N=C2\C(=O)c3ccccc3C([O-])=C2n2cc[n+](CCC(C)C)c2)cc1 | 38 | 84* | 30 | 25 | 4 | -2
SMILES | SENP6 block | SENP8 block-1 | SENP7 inh | SENP8 block-2 | Platelet DG rel | HSP90 inh
Cc1ccc(C(=O)N2CCN(c3ccc(NC(=O)c4cc(C)cc(C)c4)cc3)CC2)cc1 | -13 | 8 | 10 | -11 | -3 | -4
O=C1C(Cl)=C(NCCN2CCOCC2)C(=O)c2ccccc21 | 27 | 59* | 12 | 11 | -3 | 7
COc1ncccc1C(=O)Nc1c(-c2ccccc2)[nH][nH]c1=O | nt | 16 | nt | nt | nt | nt
CC(=O)NN1C(=O)/C(=C/c2ccc(Br)o2)SC1=S | -1 | 44* | -6 | -6 | 1 | -1
COC(=O)c1ccccc1NC(=O)Nc1ccc2c(c1)OCO2 | -9 | 15 | 0 | -8 | 74* | -1
CCc1ccc(N2C(=O)Cc3c2nc(N)c(C#N)c3N)cc1 | -2 | -78 | -4 | 1 | -5 | 9
COc1cccc(COC(=O)CSCC(=O)Nc2ccc(C)cc2)c1OC | nt | 15 | nt | nt | nt | nt
OCC1OC(n2cnc3c(NC4CCCC4)ncnc32)C(O)C1O (stereo unspecified) | -18 | -5 | -2 | 2 | 82* | nt
O=C(CCl)Nc1ccccc1C(=O)Nc1ccc2c(c1)OCO2 | 8 | 16 | -2 | -10 | 55* | 9
COc1ccc(-n2c(C)c([N+](=O)[O-])c3ccc(O)c(CN(C)C)c32)cc1 | -12 | 42* | -8 | -10 | 4 | 2
C=C[C@]1(C)C=C2CCC3[C@](C)(CCC[C@@]3(C)C(=O)O)C2CC1 (stereo partly specified) | 6 | 60* | 8 | 6 | 0 | nt
O=C(Nc1ccc(Cl)cc1Cl)c1ccc(-c2ccccc2)cc1 | -23 | 19 | -1 | -3 | 25 | 2
COc1cc([N+](=O)[O-])cc(/C=N/NC(=O)C(O)(c2ccccc2)c2ccccc2)c1O | -8 | 50* | -5 | -1 | -5 | 0
O=C1c2cccc(Cl)c2C(=O)c2c1cccc2N1CCCC1 | 29 | 74* | 8 | 27 | 3 | -1
Cc1cccc(NC(=O)c2cnc3ccccn3c2=O)c1 | 81* | -42 | 67* | 67* | nt | -1
Cc1cc(C(=O)N/N=C/c2c(C)nn(-c3ccccc3)c2Cl)n[nH]1 | -11 | 12 | -10 | -6 | 1 | 1
COc1ccc(-n2c(C)cc(/C=C3/SC(=S)N(C)C3=O)c2C)cc1 | nt | 19 | nt | nt | 6 | 1
Fc1ccccc1COc1ccc(-c2nnn(Cc3ccccc3F)n2)cc1 | -8 | 18 | -2 | -4 | 15 | 3
OC1(c2ccc(Cl)cc2)CCN(Cc2nc(-c3cnccn3)no2)CC1 | -5 | -1 | -1 | 5 | 0 | -1
CC(=O)NC(c1cccs1)c1cc([N+](=O)[O-])c2cccnc2c1O (stereo unspecified) | nt | 45* | nt | nt | 12 | 6
COc1ccc(-c2cc(C)no2)cc1S(=O)(=O)NCCc1ccco1 | -12 | 3 | 13 | -14 | 4 | -5
O=C1C2C(C(=O)N1/N=C/c1cc(Br)cc([N+](=O)[O-])c1O)C1C=CC2C12CC2 (stereo unspecified) | -8 | 41* | -5 | 1 | 8 | 2
C/C(=N\Nc1ccc(S(N)(=O)=O)cc1[N+](=O)[O-])c1ccccc1O | -22 | 39 | -1 | -10 | 6 | -2
CC(=O)c1ccc(S(=O)(=O)N2CCN(CC(=O)Nc3ccnn3C3CCCC3)CC2)cc1 | nt | 12 | nt | nt | nt | nt
N#Cc1c(N)sc(=S)c2c1CCN(Cc1ccccc1)C2 | 94* | nt | 79* | 96* | nt | nt
COc1ccc2c(c1)Cc1c-2cc(Br)c(N)c1Br | nt | 3 | nt | nt | nt | nt
